Measured values reported in PubChem BioAssay AID485313 (National Center for Advancing Translational Sciences (NCATS), 2010).
About 7,600 (2.4%) of roughly 320,000 compounds were called active. Not shown: some 3% with an inconclusive outcome. Calls come from the whole dose curve; as a rule, active = well fitted activation curve with a large enough effect; inconclusive = small, poorly fitted or top-dose-only effect; inactive = no such curve, though single readings can be large or run the other way. Shown is part of a subset that was picked to be rich in actives.
Potency is the fitted concentration of half-maximal effect.

Experiment: qHTS Assay for NPC1 Promoter Activators; note: nearly all actives have a fitted effect of over 60% in size;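 for activation: reporter is driven by a mutant NPC1 promoter; % of control where 0% means no effect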
Details: Huh7 NPC1 promoter luciferase reporter, 24 h; series mostly up to 9.22 µM; activation: at the top concentration
Outline: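 Huh7 cells stably carrying NPC1 promoter–luciferase, plated in Opti-MEM with 10% FBS for 2 h, were exposed to compound in DMSO for 24 h at 37 °C; luciferase reagent was added for 10 min and luminescence read.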
For `CSCC[C@H](NC(=O)NC1CCCC1)C(=O)O`, the “activation” value was -1.29% (inactive).
With `O=C(NCCOc1ccccc1)c1ccccc1` the Potency was 631 nM (active).
In the case of `COCc1c(C(=O)OCC(=O)Nc2ccc(OC(F)F)cc2)oc2ccccc12`, the “activation” value is reported as -1.32% (inactive).
In the case of `CCOC(=O)c1c(NC(=O)/C=C/c2ccco2)sc(C)c1C`, the “activation” value is reported as -4.42% (inactive).
For `CC(=O)c1ccccc1NC(=O)C1CC(=O)N(c2ccc3c(c2)OCCO3)C1` (stereo not drawn), the “activation” value was -3.76% (inactive).
For `CCOc1ccc(S(=O)(=O)NCCC(=O)NCC2CCCO2)cc1` (stereo not drawn), the “activation” value was -2.23% (inactive).
In the case of `O=C(Nc1ccc2c(c1)OCCO2)c1cnccn1`, the Potency is reported as 2820 nM (active).
For `O=C(COC(=O)c1ccccn1)NNC(=O)c1ccc([N+](=O)[O-])cc1`, the “activation” value was 0.17% (inactive).
With `COC(=O)Cc1[nH]n(-c2nc3ccccc3s2)c(=O)c1C(C)=Nc1ccc(OC)cc1` the “activation” value was -16% (inactive).
For `Cc1ccc(S(=O)(=O)CCC(=O)OCC(=O)NCCc2ccc(S(N)(=O)=O)cc2)cc1`, the “activation” value was 0.187% (inactive).
With `COc1ccc(CC(=O)c2ccc(O)cc2O)cc1OC` the “activation” value was 10.8% (inactive).
In the case of `COc1ccc(-c2csc(Cc3nc(O)cs3)n2)cc1`, the Potency is reported as 3550 nM (active).
With `COc1cccc(C(=O)NCCSc2ccc(Br)cc2)c1` the “activation” value was -7.75% (inactive).
With `COc1ccc(CCNC(=O)CSc2nnc(CNC(=O)c3cccs3)o2)cc1OC` the “activation” value was 3.82% (inactive).
For `CC(=O)NC12CC3CC(C1)CC(C(=O)N1CCN(C(=O)c4ccco4)CC1)(C3)C2`, the “activation” value was 0.551% (inactive).
For `COc1ccc2ccn(C)c2c1`, the “activation” value was 0.38% (inactive).
For `COc1ccc2[nH]cc(CCN3C(=O)c4ccc(C(=O)O)cc4C3=O)c2c1`, the Potency was 3550 nM (active).
In the case of `CC(C)CN(Cc1c(O)ccc2c(=O)c(-c3ccccc3)coc12)CC(C)C`, the “activation” value is reported as -1.85% (inactive).
With `C=CCN(CC=C)C(=O)CN1C(=O)c2ccccc2C1=O` the “activation” value was -3.84% (inactive).
For `COc1ccc(CCCc2nnc(SCc3nc4ccccc4c(=O)[nH]3)n2C)cc1`, the “activation” value was -4.67% (inactive).
For `Cc1cc(C(=O)COC(=O)CCCN2C(=O)c3ccccc3C2=O)c(C)n1C`, the “activation” value was -1.36% (inactive).
In the case of `N#CC(=C1CCCC1)c1nc(-c2ccc(Cl)cc2)cs1`, the Potency is reported as 2510 nM (active).
In the case of `CC(C)c1ccc(Nc2nnc(SCC(=O)c3nnc(-c4ccccc4)o3)s2)cc1`, the Potency is reported as 3980 nM (active).
For `Cc1ccc(S(=O)(=O)N2CCN(c3ncnc4ccccc34)CC2)cc1`, the “activation” value was -25.2% (inactive).
With `COc1cccc(COc2ccc(N(C)S(=O)(=O)c3ccccc3)cc2)c1` the “activation” value was -2.05% (inactive).
For `O=c1oc2ccc(C#CC3(O)CCCCC3)cc2cc1-n1cc(-c2ccsc2)nn1`, the “activation” value was 0.191% (inactive).
With `Cc1ccc(C(=O)CSc2nc3ccccc3c(=O)n2N)o1` the Potency was 3980 nM (active).
For `COc1cc(NC(=O)c2cccs2)ccc1NC(=O)c1ccccc1Cl`, the “activation” value was -1.42% (inactive).
For `COc1cccc(C(=O)Nc2ccc(N3CCN(C(=O)c4ccco4)CC3)cc2)c1`, the “activation” value was -33.8% (inactive).
With `COc1ccc(-c2sc3ccc(OC)cc3c2C#Cc2ccccn2)cc1` the “activation” value was 22% (inactive).
With `O=c1[nH]c2cccnc2n1-c1ccc([N+](=O)[O-])cc1` the “activation” value was 2.63% (inactive).
With `NC(=O)c1c(NC(=O)c2ccccc2)sc2c1CCCC2` the Potency was 3980 nM (active).
In the case of `O=C(Nc1ccc2oc(-c3ccccc3F)nc2c1)c1ccco1`, the Potency is reported as 1580 nM (active).
For `O=C(Nn1cnc2ccccc2c1=O)c1ccccc1`, the “activation” value was 1.3% (inactive).
For `O=C(Nc1ccccc1-c1nc2ccccc2[nH]c1=O)c1cccs1`, the “activation” value was -2.41% (inactive).
In the case of `Cc1ccc(N=C2NC(=O)c3cccc([N+](=O)[O-])c32)cc1`, the “activation” value is reported as 2.23% (inactive).
For `CCOC(=O)[C@H]1[C@H]2COc3ccc(C)cc3[C@@H]2N2C(=O)CN(Cc3ccc(F)cc3)C(=O)[C@@]12C`, the “activation” value was -1.2% (inactive).
With `CCCn1c(=O)c(C(=O)Nc2cc(C)ccn2)c(O)c2ccccc21` the “activation” value was 1.51% (inactive).
With `COc1cc(OC)cc(-c2nc(=S)n3ccsc3n2)c1` the “activation” value was 9.02% (inactive).
With `Cc1ccc(NS(=O)(=O)c2ccc(F)cc2)nc1` the “activation” value was -1.77% (inactive).
In the case of `Cc1ccc(NS(=O)(=O)c2ccc3c(c2)CC(=O)N3)cc1Cl`, the “activation” value is reported as 0.741% (inactive).
In the case of `COc1ccc(/C=N/OCc2ccccc2C#N)c(OC)c1`, the Potency is reported as 3980 nM (active).
For `O=C(c1ccc(Br)o1)N(c1ccccn1)C1CCCCC1`, the “activation” value was 0.227% (inactive).
For `O=C(N[C@@H](Cc1c[nH]c2ccccc12)C(=O)O)OCC1c2ccccc2-c2ccccc21`, the “activation” value was -7.22% (inactive).
With `CCOc1cccc(/C=C/c2ccc3ccccc3n2)c1OC(C)=O` the Potency was 631 nM (active).
With `O=C(C1Cc2ccccc2CN1C(=O)c1ccco1)N1CCN(c2ccccc2)CC1` (stereo not drawn) the Potency was “inactive”.
For `Cc1nc2ccccc2cc1C(=O)N/N=C/c1ccc([N+](=O)[O-])cc1`, the “activation” value was -3.83% (inactive).
For `CC(=O)c1ccc(NC(=O)c2ccc3c(Cl)c4c(nc3c2)CCCC4)cc1`, the “activation” value was -3.17% (inactive).
For `COc1ccc(OCCCC(=O)Nc2cccc(S(=O)(=O)N3CCCCCC3)c2)cc1`, the “activation” value was 4.23% (inactive).
For `CN(CC(=O)Nc1ccc(OC(F)(F)F)cc1)C(=O)C1CCC1`, the “activation” value was -1.1% (inactive).
In the case of `CC(C)CCNC(=O)c1ccc2c(Cl)c3c(nc2c1)CCC3`, the Potency is reported as 2000 nM (active).
For `Cc1cc(C)c2nc(NC(=O)C3CCCO3)sc2c1` (stereo not drawn), the Potency was 3980 nM (active).
For `COc1ccc(-c2cn3ccsc3n2)cc1`, the Potency was 1580 nM (active).
With `CC(=O)NC(c1cccs1)c1cc(Br)c2cccnc2c1O` (stereo not drawn) the “activation” value was -34.6% (inactive).
In the case of `Cc1ccc(C(=O)Nc2ccc(C)c(S(=O)(=O)N(C)C)c2)s1`, the Potency is reported as 2820 nM (active).
In the case of `CC(C)(CNC(=O)CNC(=O)C1CCCCC1)N1CCOCC1`, the “activation” value is reported as -1.13% (inactive).
In the case of `CCOc1ccc2nc(NC(=O)c3cc([N+](=O)[O-])ccc3N3CCOCC3)sc2c1`, the “activation” value is reported as -6.13% (inactive).
With `CC(C)Nc1nnc(SCC(=O)c2c[nH]c3ccccc23)s1` the “activation” value was 8.11% (inactive).
With `Cc1cccc(Nc2nnc(SCC(=O)c3c(N)n(C4CC4)c(=O)[nH]c3=O)s2)c1C` the “activation” value was -5.99% (inactive).
With `CC(=O)Nc1ccc(S(=O)(=O)NC(C)C(=O)OCCOc2ccc(F)cc2)cc1` (stereo not drawn) the “activation” value was 0.67% (inactive).
In the case of `CCC(=O)c1ccc(OCC(=O)N(CC)CC2COc3ccccc3O2)cc1` (stereo not drawn), the “activation” value is reported as 2.33% (inactive).
With `O=C(COC(=O)C1(c2ccc(F)cc2)CCCC1)N1CCNC1=O` the “activation” value was 0.411% (inactive).
In the case of `O=C(O[C@@H]1[C@H](Cc2ccccc2)NS(=O)(=O)[C@H]2C[C@@H]3C=C[C@]12O3)c1ccccc1Br`, the “activation” value is reported as -0.546% (inactive).
In the case of `COc1ccc(/C=N/OCC(=O)N(Cc2ccccc2)c2ccccc2C(=O)O)cc1`, the “activation” value is reported as -3.19% (inactive).
In the case of `O=C(Cn1cnc2c(cnn2-c2ccccc2)c1=O)NCc1ccccc1`, the “activation” value is reported as 0.0668% (inactive).
In the case of `CCOC(=O)N1CCC(NC(=O)CCc2ccccc2)CC1`, the “activation” value is reported as -2.93% (inactive).
In the case of `Cc1ccc(C(=O)NNC2=Nc3cc([N+](=O)[O-])ccc3OC2)cc1`, the “activation” value is reported as 0.883% (inactive).
For `O=C(Nc1ccccc1N1CCOCC1)c1ccncc1`, the “activation” value was 1.48% (inactive).
